# This is a sample that favours compounds with a hit; in the whole collection about 0.45% have one here.
# Proteasome disasm: blocks ATP-dependent breakdown of the yeast 26S proteasome | anti-FLAG beads, GFP-proteasome disassembly, flow cytometry | inhibition of disassembly, % (no concentration beside the values) | 24,000 tested, 0.2% active;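 active means inhibition of disassembly above about 33%, limit read from the data; inconclusive means likely self-fluorescent, control bead median signal at least 40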;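 further: plate controls were ATP control with full disassembly for no effect and ATP-gamma-S intact proteasomes for full effect; higher percent means more bead fluorescence retained so stronger block of disassembly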
# QS inhibitor: S. aureus quorum sensing inhibition | S. aureus RN6390 RNAIII-GFP reporter, AIP-induced, flow cytometry 3 h | inhibition, % at 2 µM | 24,000 tested, 0.3% active | AID 527;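 active means share of bacteria positive for the green fluorescent reporter and its mean brightness both inhibited by 50% or more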;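 further: 0% = AIP-stimulated control and 100% = unstimulated bacteria without AIP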
# Numbers without * were called inactive; ? = inconclusive; nt = no result given; ! = not active in a repeat.
SMILES,Proteasome disasm,QS inhibitor
O=C(C1CCCN1S(=O)(=O)c1ccc(Cl)c(Cl)c1)N1CCCCC1 (stereo not drawn),0,0
Cc1cc(NC(=O)CC(C)(C)C)nc2c1c(=O)oc1ccccc12,9,72*!
CCc1oc2ccccc2c1C(=O)c1cc(Br)c(O)c(Br)c1,0,52*
N[C@@H](Cc1cc(I)c(Oc2ccc(O)c(I)c2)c(I)c1)C(=O)O,0,21
CCOC(=O)Cc1nnc(Nc2cccc(O)c2)c2ccccc12,2,19
CCCn1c(=S)[nH]c2cc(C(=O)N3CCN(c4ccccc4OC)CC3)ccc2c1=O,0,66*
Nc1c(C(O)(C(F)(F)F)C(F)(F)F)ccc2ccccc12,-2,63*
Cc1c(C(=O)NCc2ccc3c(c2)OCO3)oc2ccc(S(=O)(=O)N3CCC(C)CC3)cc12,1,0
COc1ccc2oc(=O)c(C(=O)N3CCN(C45CC6CC(CC(C6)C4)C5)CC3)cc2c1,2,8
O=C(c1cc2nc3c(c(C(F)(F)F)n2n1)CCc1ccccc1-3)N1CCN2CCCC2C1 (stereo not drawn),10,-1
c1ccc(-c2ccc(C(c3ccccc3)n3ccnc3)cc2)cc1 (stereo not drawn),0,58*
CC(C)C(=O)N1CCN(c2nc(-c3ccccc3)c3c(c2C#N)CCCC3)CC1,1,57*
Cc1noc(/C=C/c2ccco2)c1S(=O)(=O)N1CCC(C(=O)NCc2ccco2)CC1,-1,-2
C=C(C)COc1ccc(-c2nc(N)ncc2-c2ccc(OC)cc2)c(O)c1,-1,14
Cc1sc2nc3c(C(=O)N4CCN(c5ncccn5)CC4)cccn3c(=O)c2c1C,1,-2
O=C1CC(c2ccccc2)Cc2nc(N3CCc4ccccc43)ncc21 (stereo not drawn),74*,17
CCOC(=O)c1sc(NC(=O)CSc2nc3c(cc2C#N)CCC3)c(C#N)c1C,1,-14
CCOC(=O)N1CCN(C(=O)c2ccc3c(=O)n(Cc4ccccc4)c(=S)[nH]c3c2)CC1,0,-2
CCOC(=O)Cn1c(=O)oc2cc(S(=O)(=O)Nc3cc(OCC)ccc3OCC)ccc21,1,1
Cn1nnnc1SCC(=O)N1CCN(c2cccc(Cl)c2)CC1,1,3
Cc1cccc(N2CCN(C(=O)COc3cc(=O)n(C)c4ccccc34)CC2C)c1 (stereo not drawn),-1,-5
Cc1cccn2c(=O)c3cc(C(=O)N4CCN(c5ccccc5)CC4)n(C)c3nc12,4,-4
Cc1oc(-c2ccc(Cl)cc2)nc1CS(=O)CC(=O)NCCN1CCCC1 (stereo not drawn),154*,-1
CCc1ccc2[nH]c(=O)c(CN(CCCN3CCOCC3)C(=O)Nc3ccc(Cl)cc3)cc2c1,nt,94*
Cc1cc(N2CCN(C(=O)c3ccco3)CC2)n2nc(C)nc2n1,2,0
SMILES,Proteasome disasm,QS inhibitor
O=C(Nc1ccc(F)cc1)N(CCCN1CCOCC1)Cc1cc2cc3c(cc2[nH]c1=O)OCO3,-5,10
O=C(Nc1ccccc1)N(CCCN1CCOCC1)Cc1cc2cc3c(cc2[nH]c1=O)OCCO3,-4,2
COC(=O)c1ccc(OCC(=O)Nc2nn(-c3ccccc3)nc2C(N)=O)cc1,-1,2
COc1ccc(-n2c(=O)c3ccccc3n(CC(=O)Nc3cc(C)on3)c2=O)cc1OC,-1,-3
CCCc1cc(C(=O)Nc2sc(C)c(CC)c2C#N)no1,0,6
CCOC(=O)C1=C(C)NC(C)=C(C(=O)OC)C1c1cccc(Cl)c1Cl (stereo not drawn),1,54*
CCN(CC)S(=O)(=O)c1ccc2oc(C(=O)NCc3ccc(F)cc3)c(C)c2c1,1,4
Cn1c2ccccc2c(=O)n2c(=O)c3ccccc3cc12,1,-3
CCOC(=O)CCCOC(=O)c1ccc(S(=O)(=O)N(C)C)cc1,1,-2
COc1ccccc1-n1c(C)nnc1SCC(=O)Nc1cccc(C(C)=O)c1,1,-14
CSc1nc2ccc3nc(NC(=O)c4cccs4)sc3c2s1,1,0
N#Cc1cnc(SCCc2ccccc2)nc1N,88*,-3
O=c1cc(Nc2ccc3c(c2)OCCO3)[nH]c(=O)n1C1CCCCC1,108*,-5
CC1CCN(c2c(NCc3ccc(C(=O)NCC4COc5ccccc5O4)cc3)c(=O)c2=O)CC1 (stereo not drawn),1,-4
COc1ccc(OC)c(Nc2nc(-c3cccs3)cs2)c1,1,8
O=C(Nc1ccccc1)C1=C(O)CC(c2ccoc2)CC1=Nc1ccccc1 (stereo not drawn),4,-1
Cc1c(C(=O)O)sc2nc3n(c(=O)c12)CCC(C)CC3 (stereo not drawn),-1,-1
CCc1ccccc1NC(=O)CN1C(=O)C2CCCN2c2ncc(Cl)cc21 (stereo not drawn),1,-3
O=C(Nc1ccccc1C(F)(F)F)N1CCN(c2ccc3nnc(-c4ccc(F)cc4)n3n2)CC1,5,-5
Cc1cccc(NC(=O)c2sc3nc(-c4ccccc4)cn3c2C)n1,0,13
COc1cccc(-c2nn(C)c3sc(C(=O)Nc4ccc5c(c4)OCCO5)cc23)c1,4,82*
Fc1ccc(-c2nnc3ccc(N4CCc5ccccc5C4)nn23)cc1,2,69*
COc1ccc(OC)c(C2N(c3ccc(Cl)cc3)C(=O)C3CCCN32)c1 (stereo not drawn),85*,5
CCOC(=O)CCC(=O)O[C@H]1[C@H](O[C@@H]2[C@@H](C)[C@H](O[C@H]3C[C@@](C)(OC)[C@@H](O)[C@H](C)O3)[C@@H](C)C(=O)O[C@H](CC)[C@@](C)(O)[C@H](O)[C@@H](C)C(=O)[C@H](C)C[C@@]2(C)O)O[C@H](C)C[C@@H]1N(C)C,0,52*
O=C(CN1C(=O)C2CCCN2c2ncc(Cl)cc21)NCc1ccc2c(c1)OCO2 (stereo not drawn),55*,1
CCOC(=O)c1c(C)[nH]c(C(=O)CSc2nc3ccccc3o2)c1C,1,0
Cc1ccc(C2N(c3ccc(F)cc3)C(=O)C3CCCN32)cc1 (stereo not drawn),16,-1

# Screening results as filed in PubChem BioAssay.
